VLA-4 inh – inhibition in a human VLA-4 binding assay. inhibition, % (about 7 µM as worked out from the volumes in the protocol). 330,000 compounds, 0.2% hits. P13612. VLA-4 expressing cells, ligand binding flow cytometry; in the data active = inhibition above about 50%
Target sequence (P13612 whole entry, looked up): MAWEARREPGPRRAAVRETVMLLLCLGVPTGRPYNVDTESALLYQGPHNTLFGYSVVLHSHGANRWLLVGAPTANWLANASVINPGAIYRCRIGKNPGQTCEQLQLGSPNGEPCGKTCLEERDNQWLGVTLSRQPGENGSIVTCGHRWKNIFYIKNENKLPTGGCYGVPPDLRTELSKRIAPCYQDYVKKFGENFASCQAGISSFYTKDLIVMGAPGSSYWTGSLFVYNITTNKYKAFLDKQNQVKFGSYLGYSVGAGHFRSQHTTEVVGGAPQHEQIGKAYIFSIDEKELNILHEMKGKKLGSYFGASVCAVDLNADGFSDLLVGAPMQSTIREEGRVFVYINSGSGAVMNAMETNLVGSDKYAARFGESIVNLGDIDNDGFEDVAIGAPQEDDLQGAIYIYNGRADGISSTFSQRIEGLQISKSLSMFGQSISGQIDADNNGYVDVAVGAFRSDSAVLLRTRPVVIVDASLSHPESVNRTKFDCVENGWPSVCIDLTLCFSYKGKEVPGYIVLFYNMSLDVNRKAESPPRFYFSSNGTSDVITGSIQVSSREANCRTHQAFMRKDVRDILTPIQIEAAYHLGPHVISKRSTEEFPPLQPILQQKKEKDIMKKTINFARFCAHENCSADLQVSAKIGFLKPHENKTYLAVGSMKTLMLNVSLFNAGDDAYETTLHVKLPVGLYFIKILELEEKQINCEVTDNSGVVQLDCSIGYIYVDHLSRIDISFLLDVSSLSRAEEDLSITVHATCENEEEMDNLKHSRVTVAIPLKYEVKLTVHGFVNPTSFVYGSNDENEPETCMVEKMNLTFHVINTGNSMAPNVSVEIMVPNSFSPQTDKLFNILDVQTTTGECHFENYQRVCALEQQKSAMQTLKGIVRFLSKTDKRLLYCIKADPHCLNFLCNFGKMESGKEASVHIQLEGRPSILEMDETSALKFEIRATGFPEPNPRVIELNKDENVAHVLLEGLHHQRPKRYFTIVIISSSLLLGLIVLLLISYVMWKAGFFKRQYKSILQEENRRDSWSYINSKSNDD
GASC-1 inh – blocks human GASC-1 demethylase activity. inhibition, % at 2.35 µM. GST-JMJD2C(1-420) H3K9me3 demethylation, DELFIA europium. AID 2099. 330,000 compounds, 0.069% hits;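 active = more than half of a compound's replicate wells show inhibition beyond 50%, single wells judged on their own value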;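 note: signal counts dimethyl H3K9 product captured on neutravidin plate; 0% = median of DMSO wells and 100% = 0.3 times that DMSO median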
Exocytosis inh – blocks lytic granule exocytosis. 360,000 compounds, 0.66% hits. TALL-104 LAMP-1 surface exposure, flow cytometry; cells stimulated with thapsigargin and PMA. AID 651702. inhibition, % at 10 µM;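 active = inhibition above about 55%, limit read from the data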
MEX-5 binding – C. elegans MEX-5 TCR-2 RNA binding activity | Q9XUB2 | MEX-5/FITC-TCR2 RNA binding, fluorescence polarization; hits give low values | activity score (negative = inhibition of binding), % at 10 µM | 300,000 compounds, 0.38% hits | AID 1832;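 active = inhibition past about -25% in most replicates, and total fluorescence under double the plate's negative control median, limit read from the data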;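 note: 0% = DMSO and -100% = 5 µM competing unlabeled TCR2 RNA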
V-ATPase pH – yeast V-ATPase proton transport regulation by pHLuorin. AID 504577. 350,000 compounds, 0.37% hits. S. cerevisiae, pHLuorin cytosolic pH fluorescence. response, % at 10 µM; in the data active = response mostly above about 7.3%, no sharp cut-off; inactive = mostly below about 5.4%; note: actives read high
m5-HT2A agonist – mouse HTR2A agonism via beta-arrestin recruitment; P35363; CHO-K1 mHTR2A beta-arrestin complementation, luminescence; percent of 30 µM serotonin response; activation, % at 7.6 µM; 360,000 compounds, 0.66% hits; AID 624169;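 active = activation above a run cutoff, the mean activation of all tested compounds plus 3 SD, cut at about 14% in these data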;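 note: 0% = plate median of compound wells and 100% = 30 µM serotonin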
Exocytosis CP01 – lytic granule exocytosis inhibition. shares compounds with Exocytosis inh. inhibition, % at 10 µM. 1,500 compounds, 11% hits. TALL-104 cells, LAMP-1 externalization, flow cytometry; stimulated with PMA plus thapsigargin. AID 651954; in the data active = inhibition above about 60%;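 note: 0% = stimulated vehicle wells and 100% = unstimulated wells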
* = called active by the depositor; i = inactive; . = not tested or not shown. Hits are enriched below; roughly 2.2% of the tested compounds scored in any of these assays.

SMILES	VLA-4 inh	GASC-1 inh	Exocytosis inh	MEX-5 binding	V-ATPase pH	m5-HT2A agonist	Exocytosis CP01
O=C(COc1ccccc1Cl)NCC(c1cccs1)N1CCOCC1 (stereo not given)	4	-30	-2	3	2	-1	.
COc1ccc2nc(NC(=O)CSCc3c(C)noc3C)sc2c1	-3	20	10	-1	-2	0	.
CN(C(=O)c1ccc(OC2CCN(S(=O)(=O)N(C)C)CC2)cc1)C1CCCCC1	2	5	64*	0	-1	0	-1
O=C(Nc1ccccc1-c1nnc(SCc2ccccc2)o1)c1ccccc1	-7	1	67*	-2	-1	-1	-10
Cc1cc(C)cc(NC(=O)Nc2cccc(S(N)(=O)=O)c2)c1	0	5	-7	3	1	1	.
C[C@H](CO)N1C[C@H](C)[C@@H](CN(C)S(=O)(=O)c2ccc(F)cc2)Oc2c(NC(=O)c3ccncc3)cccc2C1=O	.	.	92*	.	8	3	-16
CC1=C(C(=O)N2CCCCCC2)CC(CC(=O)NCc2cccc3ccccc23)C(=O)N1CCC1=CCCCC1 (stereo not given)	.	.	58*	.	.	-5	-6
COc1ccc(COc2ccc3ccc(=O)oc3c2)cc1	-4	2	86*	0	-1	-6	-14
CC(c1ccccc1F)n1cc(C(=O)NCCCn2ccnc2)nn1 (stereo not given)	26	-5	2	2	1	-1	.
O=C(CCN1CCc2ccccc2CC1)c1ccc2c(c1)OCCO2	18	i	101*	2	1	-2	78*
c1ccc(-c2ccccc2-c2nc(-c3cccnc3)no2)cc1	4	2	93*	2	2	1	18
O=C(C[C@@H]1C/C=C/CC[C@@H](Cc2ccc(F)cc2)C(=O)O[C@H](c2ccccc2)CNC1=O)NCCO	5	3	-6	.	-1	-2	.
C=CCOc1ccccc1CN1CCN(CCc2ccccc2)C(CCO)C1 (stereo not given)	7	15	58*	1	-2	-8	-16
CC(C)(C)[C@@H]1COC(=O)[C@@H](Cc2ccc(F)cc2)C/C=C\C[C@H](CC(=O)N(CCO)Cc2ccccc2)C(=O)N1	6	2	57*	.	0	-1	-16
Cc1cccc(COCC(CC(C)C)N2CCN(C(=O)c3ccc(C(C)(C)C)cc3)CCC2=O)c1 (stereo not given)	.	-7	66*	0	6	-1	-4
CC(C)C[C@@H](CN)NC(=O)c1nc[nH]c1C(=O)N[C@@H](CC(C)C)C(=O)CNC[C@H](C)NC(=O)c1nc[nH]c1C(=O)N[C@@H](CC(C)C)C(=O)O	.	.	1	.	-3	-1	.
CSc1nc(C(C)C)ccc1CNC(=O)CC(C)c1ccccc1 (stereo not given)	1	-4	63*	1	-1	-2	-4
O=C(NC(=S)Nc1ccc(CN2CCOCC2)cc1)c1ccc(-c2cccc(Cl)c2)o1	17	4	58*	1	-1	-3	25
N=c1c(S(=O)(=O)c2ccccc2)cc2c(=O)n3ccccc3nc2n1C1CCCC1	-4	-27	49	-8	-8	-7	.
CCc1nnc(NC(=O)C2CCCN(c3nc4ccccc4s3)C2)s1 (stereo not given)	6	-36	-5	-2	-2	3	.
O=C(NC(=O)c1ccc(F)cc1F)Nc1ccc(Cl)cc1	15	2	2	-2	-1	-1	.
CCOc1ccccc1CN1CCN(CCCc2ccccc2)CC1CCO (stereo not given)	13	-4	63*	0	-5	-7	-11
CC(=O)CSc1nc(C(F)(F)F)cc(=O)n1-c1ccccc1	-4	5	4	0	5	-2	.
C=CCNC(=S)Nc1ccccc1-c1nnc2n1CCCCC2	-2	-1	2	-1	-4	2	.
Cc1ccc(-n2c(C)cc(-c3csc(N)n3)c2C)cc1	-42	-2	6	0	5	1	.
CCC[C@H]1CC(=O)C=C(c2ccsc2)ON1C(=O)OC(C)(C)C	.	.	-5	.	1	-5	.

High-throughput results deposited in PubChem BioAssay by several laboratories.
